In PubChem BioAssay (NCI):
About 83,000 compounds went through this panel and 20% of them were active in at least one assay; those are over-represented in the sample as a whole.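 Method: cells in 96-well plates; compound added at one concentration; 48 h incubation; percent growth measured; values under 10 scored active.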 Unmarked numbers belong to inactive results. Activity calls are given as the source filed them.

tested on: SNB-19 CNS; experiment: NCI-60 one-dose screen, 48 h (100 = growth as untreated, 0 = no growth, -100 = all killed); details: 10 µM unless noted

Compound | growth
COc1ccc(/C=C/C=C\C(=O)c2ccc(-n3ccnc3)cc2)cc1 | 87.6%
Cc1ccccc1-n1nnc(C(=O)Nc2nc3ccc(F)cc3s2)c1C | 63.7%
O=C(N/N=C/c1ccc([N+](=O)[O-])cc1)c1ccc(Br)o1 | 90.2%
Cc1nc(-c2ccccc2)sc1CC#N | 103%
O=S(=O)(/N=c1/n(-c2ccccc2)nc2n1CCN2C1=NCCN1)c1ccc(-c2ccccc2)cc1 | 97.1%
Nc1ccc2c(c1)Cc1cc(NC(=O)C(F)(F)F)ccc1-2 | 101%
O=C(Nc1ccc(C(=O)/C=C/c2ccc(N3CCOCC3)cc2)cc1)Nc1ccc([N+](=O)[O-])cc1 | 98.4%
C=CCc1nc2ccccc2s1 | 110%
O=C(Nc1cc(F)cc2cccnc12)c1cnc(N2CCNCC2)cn1 | 87.7%
C[n+]1c2ccccc2nc2c(N)cc(N)cc21 | -5.7% (active)
CCOC(=O)CCC[P+](c1ccccc1)(c1ccccc1)c1ccccc1 | 96%
COc1ccc2nc3ccccc3c(NCCNCCO)c2c1 | 1.53% (active)
c1nc(N2CCOCC2)c2[nH]ccc2n1 | 107%
Oc1c(CNCCNCc2cc(Cl)cc(Cc3ccccc3)c2O)cc(Cl)cc1Cc1ccccc1 | 2.51% (active)
COc1cc(Cl)cc(-c2nn(C(=O)NS(=O)(=O)c3ccccc3)cc2-c2ccncc2)c1 | 105%
COc1cccc(-c2[nH]c(=S)ncc2C(=O)c2ccccc2)c1 | 82.9%
CC(C)(C)c1cc(C(=O)Nc2ccccc2C(=O)NCCN)cc(C(C)(C)C)c1 | -46.1% (active)
N=C(N)c1ccc(-c2ccc(-c3ccc(-c4cccs4)s3)s2)cc1F | 91.6%
Cc1c(Cn2cc(COc3ccc(Br)cc3)nn2)c(C)c(Cn2cc(COc3ccc(Br)cc3)nn2)c(C)c1Cn1cc(COc2ccc(Br)cc2)nn1 | 89.7%
CCc1ccc(-c2ccc(COc3ccc(CC4SC(=O)NC4=O)cc3)cc2)cc1 (stereo not given) | 87.1%
Cc1ccc(N)c(O)c1 | 102%
CCCCN(CCCC)CC(O)c1ccc(OCc2ccccc2)c2ccccc12 (stereo not given) | 96.7%

tested on: U251 CNS; experiment: as above; details: 10 µM unless noted

Compound | growth
CNc1cc(C(=O)O)nc(NC)n1 | 99.8%
Brc1ccc2c(c1)CN(C1CCCCC1)CO2 | 108%
CCN=C1C=CC(=C(c2ccc(N(CC)CC)cc2)c2ccc(N(CC)CC)cc2)c2ccccc21 | -89.1% (active)
O=C(CSc1nc2ccc([N+](=O)[O-])cc2[nH]1)Nc1ccc(F)c(Cl)c1 | 11.6%
COc1ccc(-c2ccc(NNC(=O)c3ccc(F)cc3)nn2)cc1OC | 77.1%
CCOC(CNC(=O)c1cccc([N+](=O)[O-])c1)OCC | 97.6%
CN(C)C(=S)Sc1ccc([N+](=O)[O-])cc1[N+](=O)[O-] | 6.55% (active)
CCN(CC)CC(C)Nc1ccc(C)c2sc3ccccc3c(=O)c12 (stereo not given) | 37.4%
CN(C)Cc1ccc[nH]1 | 108%
CNC(=O)c1cc(Oc2cccc3nc(NC(=O)Nc4cc(C(F)(F)F)cc(C(F)(F)F)c4)ccc23)ccn1 | -34.9% (active)
CC1=CC[C@@H]2C(C)(C)[C@@H](O)CC[C@@]2(C)[C@@H]1COc1ccc2ccc(=O)oc2c1 | 67.9%
CC(=O)CC(=O)SC1=NCCS1 | 102%
CSc1cccc([N+](=O)[O-])c1 | 109%
O=C1/C(=C\c2cccn2Cc2ccccc2)c2ccccc2N1c1c(Cl)cccc1Cl | 74.8%
COc1ncnc2c(-c3ccccc3)cn(COCc3ccccc3)c12 | 60.1%
C=C(C)[C@@H]1CC[C@]2(C(=O)NCCCN)CC[C@]3(C)[C@H](CC[C@@H]4[C@@]5(C)CC[C@H](O)C(C)(C)[C@@H]5CC[C@]43C)[C@@H]12 | -13.8% [100 µM] (active)
COc1ccc(/C=C/C=C\C(=O)c2ccc(-n3ccnc3)cc2)cc1 | 83.3%
Cc1ccccc1-n1nnc(C(=O)Nc2nc3ccc(F)cc3s2)c1C | 76.8%
O=C(N/N=C/c1ccc([N+](=O)[O-])cc1)c1ccc(Br)o1 | 101%

Compound | growth
Cc1nc(-c2ccccc2)sc1CC#N | 100%
O=S(=O)(/N=c1/n(-c2ccccc2)nc2n1CCN2C1=NCCN1)c1ccc(-c2ccccc2)cc1 | 92.7%
Nc1ccc2c(c1)Cc1cc(NC(=O)C(F)(F)F)ccc1-2 | 96.2%
O=C(Nc1ccc(C(=O)/C=C/c2ccc(N3CCOCC3)cc2)cc1)Nc1ccc([N+](=O)[O-])cc1 | 85.7%
C=CCc1nc2ccccc2s1 | 100%
O=C(Nc1cc(F)cc2cccnc12)c1cnc(N2CCNCC2)cn1 | 63.6%
C[n+]1c2ccccc2nc2c(N)cc(N)cc21 | 8.86% (active)
CCOC(=O)CCC[P+](c1ccccc1)(c1ccccc1)c1ccccc1 | 52.6%
COc1ccc2nc3ccccc3c(NCCNCCO)c2c1 | 6.95% (active)
c1nc(N2CCOCC2)c2[nH]ccc2n1 | 100%
Oc1c(CNCCNCc2cc(Cl)cc(Cc3ccccc3)c2O)cc(Cl)cc1Cc1ccccc1 | 17%
COc1cc(Cl)cc(-c2nn(C(=O)NS(=O)(=O)c3ccccc3)cc2-c2ccncc2)c1 | 81.5%
COc1cccc(-c2[nH]c(=S)ncc2C(=O)c2ccccc2)c1 | 85%
CC(C)(C)c1cc(C(=O)Nc2ccccc2C(=O)NCCN)cc(C(C)(C)C)c1 | -57.3% (active)
N=C(N)c1ccc(-c2ccc(-c3ccc(-c4cccs4)s3)s2)cc1F | 101%
Cc1c(Cn2cc(COc3ccc(Br)cc3)nn2)c(C)c(Cn2cc(COc3ccc(Br)cc3)nn2)c(C)c1Cn1cc(COc2ccc(Br)cc2)nn1 | 91.3%
CCc1ccc(-c2ccc(COc3ccc(CC4SC(=O)NC4=O)cc3)cc2)cc1 (stereo not given) | 72.8%
Cc1ccc(N)c(O)c1 | 92.7%
CCCCN(CCCC)CC(O)c1ccc(OCc2ccccc2)c2ccccc12 (stereo not given) | 98.2%
